“And” between values parts separate entries of the source, which are not always exact repeats. Equal values may be shown once. About 150 (0.038%) of roughly 390,000 compounds were called active. A call without a number means that no potency is given here. Another 3% or so got no clear call; they are omitted. The call rests on the fitted dose curve; in most records, active means well fitted inhibition curve with a large enough effect; inconclusive means small, poorly fitted or top-dose-only effect; inactive means no such curve, though single readings can be large or run the other way. This excerpt belongs to a sample that is enriched for actives. Where a structure was tested more than once in an assay, its records may differ in their call.
Potency means the concentration at half of the fitted maximal effect.

Sequence of Regulator of G-protein signaling 4 (Homo sapiens) (P49798 whole entry, looked up, the tested form may be a part): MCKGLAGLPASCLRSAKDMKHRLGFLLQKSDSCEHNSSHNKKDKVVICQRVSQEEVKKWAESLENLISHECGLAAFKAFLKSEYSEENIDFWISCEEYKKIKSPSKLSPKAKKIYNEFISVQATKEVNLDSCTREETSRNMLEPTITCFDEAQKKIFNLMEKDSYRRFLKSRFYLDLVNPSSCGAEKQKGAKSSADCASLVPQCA

This assay concerns the target Regulator of G-protein signaling 4 (Homo sapiens) (UniProt P49798). Nature of the assay: Inhibitors of Regulator of G Protein Signaling (RGS) 4: qHTS. Further: nearly all actives have a fitted effect of over 75% in size. The conditions noted are these: Transcreener GDP fluorescence polarization, RGS4-accelerated GTP hydrolysis; series mostly up to 56.9 µM. From the text:
G-protein-coupled receptors (GPCRs) are well-established targets for drug discovery and development. Members of the "regulator of G-protein signaling" (RGS)-protein superfamily have recently emerged as critical modulators of specific GPCR signaling pathways. […] Combining specific RGS domain inhibitors with existing GPCR agonists should potentiate cellular responses and could also increase the specificity of action of existing therapeutics. Small molecule modulators of RGS domain activity should also have clinical utility in inhibiting or potentiating the actions of endogenous GPCR agonists. In particular, the diversity of RGS proteins with highly localized and dynamically regulated distributions in the human brain makes this family of proteins attractive targets for pharmacotherapy of central nervous system (CNS) disorders such as Parkinson's disease, schizophrenia, and anxiety.
This assay was used to screen the NIH Molecular Libraries Small Molecule Repository (MLSMR) in order to identify a small molecule that inhibits RGS4.
NIH Chemical Genomics Center [NCGC]
NIH Molecular Libraries Probe Centers Network [MLPCN]
Assay Submitter (PI): David Siderovski, University of North Carolina Chapel Hill (School of Medicine)
Two microliters of 500nM (2x working concentration) is dispensed into black medium-binding solid-bottom Kalypsys plates. Then with the Kalypsys pintool 23nl of control and compounds are transferred; the control compound is […] CCG-4986 (working concentration). […] An initial fluorescent polarization read (620 nm/688 nm) is performed on the Envision before the plate is incubated for 90 minutes at 30 deg C at a relative humidity of 80%. The plate is once more centrifuged at 1000 RPM for 15 seconds and another Envision fluorescent polarization (620 nm/688 nm) read is carried out.
Background: In qHTS, concentration-response curves come from the screen itself.
With `CC(=O)c1c(O)c(C)c(O)c(Cc2c(O)c3c(c(C(=O)/C=C/c4ccccc4)c2O)OC(C)(C)C=C3)c1O`, the Potency entry was “inactive and 10.6 µM (active)”.

With `CC(=O)OC1C([N+]2(C)CCCCC2)C[C@H]2C3CC[C@H]4C[C@H](OC(C)=O)C([N+]5(C)CCCCC5)CC4(C)C3CCC12C` (stereo partly drawn), the Potency entry was “inactive”.

As for `CCCN(C/C=C/I)C1CCc2ccc(O)cc2C1` (stereo not drawn), the Potency entry is “inactive”.
